The text below walks through data of the antibiotic and cytotoxicity screens of Wong et al. (2023).

Among all 39,000 compounds or so, about 1,500 (3.8%) were called active. This excerpt belongs to a sample that is enriched for actives.

The test relates to HSkMC (human skeletal muscle cells). As to the kind of experiment: cytotoxicity call (relative viability < 0.9). The settings on record: 10 µM.
Take `C[C@H]1CN([C@@H](C)CO)C(=O)c2cccc(NS(=O)(=O)c3ccc(F)cc3)c2O[C@H]1CN(C)C(=O)Nc1ccc(C(F)(F)F)cc1`: the cytotoxicity call was “inactive”. For the molecule `COC(=O)CCC(C)C1CCC2C3C(O)CC4CC(O)CCC4(C)C3CC(O)C12C` (centres undefined), the cytotoxicity call is “inactive”. For the molecule `C[C@H]1CN([C@@H](C)CO)C(=O)c2cccc(NC(=O)Nc3ccccc3)c2O[C@H]1CN(C)Cc1ccc(Cl)c(Cl)c1`, the cytotoxicity call is “inactive”. In the case of `C[C@@H]1CN([C@H](C)CO)C(=O)Cc2cc(NC(=O)CCN3CCOCC3)ccc2O[C@@H]1CN(C)Cc1ccccc1` it was “inactive”; in that of `COc1c(O)cc2oc3cc(O)c(CC=C(C)C)c(O)c3c(=O)c2c1CC=C(C)C` [alpha-MANGOSTIN ], “active”; in that of `C[C@@H]1CCCCO[C@H](CN(C)Cc2ccc(Cl)c(Cl)c2)[C@@H](C)CN([C@H](C)CO)C(=O)c2cc(NS(=O)(=O)c3ccc(F)cc3)ccc2O1`, “inactive”. As to `C[C@@H]1CN([C@@H](C)CO)C(=O)c2cccc(NC(=O)Nc3ccc(C(F)(F)F)cc3)c2O[C@@H]1CN(C)Cc1ccccc1`, the cytotoxicity call is “inactive”. For `COc1ccc(S(=O)(=O)Nc2ccc3c(c2)C(=O)N([C@H](C)CO)C[C@H](C)[C@@H](CN(C)Cc2ccc(Cl)c(Cl)c2)OCCCC[C@H](C)O3)cc1` the value was “active”; for `C[C@H]1CN([C@@H](C)CO)C(=O)c2cccc(NC(=O)c3ccc(-c4nccs4)cc3)c2O[C@@H]1CN(C)Cc1ccc(Cl)c(Cl)c1`, “active”; for `C[C@H]1CN([C@@H](C)CO)C(=O)c2cc(NC(=O)Nc3ccc(C(F)(F)F)cc3)ccc2O[C@H]1CN(C)Cc1ccc(C(=O)Nc2ccccc2N)cc1`, “active”. Regarding `C[C@H]1CC=CC[C@H](c2cccc(Cl)c2)NC(=O)[C@@H](Cc2ccccc2)N(C)C(=O)c2ccccc2O1`, the cytotoxicity call was “inactive”.

As for `COCCNC(=O)C[C@@H]1CC[C@H]2[C@@H](COc3ccc(NS(=O)(=O)c4ccc(Cl)cc4)cc3C(=O)N2C)O1`, the cytotoxicity call was “inactive”. `C[C@@H]1CN([C@H](C)CO)C(=O)Cc2cc(NS(=O)(=O)c3ccc(Cl)cc3)ccc2O[C@@H]1CN(C)Cc1ccc(-c2ccccc2)cc1`: the cytotoxicity call was “active”. In the case of `C[C@H](CO)N1C[C@H](C)[C@@H](CN(C)Cc2ccc(C(F)(F)F)cc2)Oc2c(NC(=O)Nc3ccc(C(F)(F)F)cc3)cccc2C1=O` it was “inactive”; in that of `C[C@@H]1CN([C@H](C)CO)C(=O)c2cc(NC(=O)Nc3ccc4c(c3)OCO4)ccc2O[C@@H]1CN(C)Cc1ccc(C(F)(F)F)cc1`, “active”.

On to `C[C@H](CO)N1C[C@H](C)[C@H](CN(C)C(=O)Nc2cccc3ccccc23)OCCCC[C@H](C)Oc2ccc(NC(=O)Nc3ccc(C(F)(F)F)cc3)cc2C1=O`, for which the cytotoxicity call was “inactive”. Turning to `C[C@@H]1CN([C@H](C)CO)C(=O)c2cc(C#Cc3ccccc3F)cnc2O[C@H]1CN(C)S(=O)(=O)c1ccccc1F`, the cytotoxicity call was “inactive”. For `C[C@H]1CN([C@@H](C)CO)C(=O)c2cccc(NS(=O)(=O)c3ccc(F)cc3)c2O[C@H]1CN(C)C(=O)Nc1cccc2ccccc12`, the cytotoxicity call is “inactive”. In the case of `C[C@H](CO)N1C[C@H](C)[C@@H](CN(C)Cc2ccc3c(c2)OCO3)Oc2ncc(Br)cc2C1=O` it was “inactive”. In the case of `COc1ccc(CN(C)C[C@H]2OCCCC[C@H](C)Oc3ccc(NC(=O)NC(C)C)cc3C(=O)N([C@H](C)CO)C[C@H]2C)cc1` it was “inactive”; in that of `C[C@H](CO)N1C[C@H](C)[C@@H](CN(C)Cc2ccc(-c3ccccc3)cc2)Oc2c(NC(=O)Nc3ccccc3)cccc2C1=O`, “inactive”. `COc1ccc(S(=O)(=O)N(C)C[C@@H]2OCCCC[C@H](C)Oc3ccc(NS(=O)(=O)c4cn(C)cn4)cc3C(=O)N([C@H](C)CO)C[C@@H]2C)cc1`: the cytotoxicity call was “inactive”.

`COc1ccc(S(=O)(=O)Nc2ccc3c(c2)CC(=O)N([C@H](C)CO)C[C@H](C)[C@H](CN(C)Cc2ccc(Cl)c(Cl)c2)O3)cc1`: the cytotoxicity call is “active”. For `C[C@H]1CN([C@@H](C)CO)C(=O)Cc2cc(NS(=O)(=O)c3cn(C)cn3)ccc2O[C@H]1CN(C)Cc1ccccc1` the value was “inactive”.

Regarding `COc1ccc(NC(=O)Nc2ccc3c(c2)C(=O)N([C@H](C)CO)C[C@H](C)[C@H](CN(C)C(=O)Nc2ccc(C(F)(F)F)cc2)OCCCC[C@H](C)O3)cc1`, the cytotoxicity call was “inactive”. In the case of `C[C@H](CO)N1C[C@H](C)[C@@H](CN(C)C(=O)C2CCCCC2)OCCCC[C@H](C)Oc2ccc(NC(=O)Cc3ccccc3)cc2C1=O` it was “inactive”; in that of `CNC(=O)C(=O)Nc1cc(Cl)ccc1C#N`, “inactive”. For the molecule `C[C@H](CO)N1C[C@H](C)[C@H](CN(C)S(C)(=O)=O)Oc2ccc(NS(=O)(=O)c3ccc(F)cc3)cc2CC1=O`, the cytotoxicity call is “inactive”. For `COc1ccc(NC(=O)Nc2cccc3c2O[C@H](CN(C)Cc2ccc(-c4ccccc4)cc2)[C@@H](C)CN([C@H](C)CO)C3=O)cc1` the value was “inactive”; for `Cc1noc(C)c1NC(=O)Nc1cccc2c1O[C@@H](CN(C)Cc1ccc(Oc3ccccc3)cc1)[C@@H](C)CN([C@@H](C)CO)C2=O`, “inactive”; for `COC(=O)c1ccc(C(=O)OC)nc1`, “active”. In the case of `COc1ccccc1CN(C)C[C@H]1OCc2ccccc2-c2c(n(C)c3ccccc23)C(=O)N([C@@H](C)CO)C[C@@H]1C` it was “inactive”; in that of `C[C@@H]1CCCCO[C@@H](CN(C)C(=O)Nc2ccccc2)[C@@H](C)CN([C@H](C)CO)C(=O)c2cc(NS(=O)(=O)c3ccccc3)ccc2O1`, “inactive”. For `C[C@@H]1CN([C@H](C)CO)C(=O)c2cc(NC(=O)Nc3ccccc3)ccc2O[C@@H]1CN(C)Cc1ccc(Cl)c(Cl)c1` the value was “inactive”.

For `NCCNc1cccc2ccccc12`, the cytotoxicity call was “inactive”. In the case of `COc1cc(C(=O)O)ccc1NC(=O)[C@@H]1N[C@@H](CC(C)(C)C)[C@](C#N)(c2ccc(Cl)cc2F)[C@H]1c1cccc(Cl)c1F` it was “active”; in that of `COc1ccc(CN(C)C[C@@H]2Oc3ccc(NS(=O)(=O)c4c(C)noc4C)cc3CC(=O)N([C@H](C)CO)C[C@H]2C)cc1`, “inactive”; in that of `O=C(/C=C/c1ccc(O)c(O)c1)O[C@@H]1C[C@](OC(=O)/C=C/c2ccc(O)c(O)c2)(C(=O)O)C[C@@H](OC(=O)/C=C/c2ccc(O)c(O)c2)[C@H]1O`, “inactive”.

For `Cc1c2oc3c(C)ccc(C(=O)OC(C)C4NC(=O)C(C(C)C)N(C)C(=O)CN(C)C(=O)C5CCCN5C(=O)C(C(C)C)NC4=O)c3nc-2c(C(=O)OC(C)C2NC(=O)C(C(C)C)N(C)C(=O)CN(C)C(=O)C3CCCN3C(=O)C(C(C)C)NC2=O)c(N)c1=O` (centres undefined), the cytotoxicity call is “inactive”. For `COc1ccc(S(=O)(=O)Nc2ccc3c(c2)C(=O)N([C@@H](C)CO)C[C@H](C)[C@@H](CN(C)Cc2ccc(C(F)(F)F)cc2)OCCCC[C@H](C)O3)cc1` the value was “inactive”; for `C=CCOC(=O)[C@H]1[C@@H]2C(=O)O[C@@H](c3ccccc3)[C@@H](c3ccccc3)N2[C@@H](c2ccc(OCCOC(=O)[C@@H]3C[C@@H]4C(=O)N[C@@H](CCCC[N+](C)(C)C)C(=O)N4[C@@H]3c3cccc(OCCO)c3)cc2)[C@]12C(=O)Nc1ccc(I)cc12`, “inactive”; for `Clc1ccc(COC(Cn2ccnc2)c2ccc(Cl)cc2Cl)cc1.O=[N+]([O-])O` (centres undefined), “inactive”. In the case of `CN(Cc1ccccn1)C(=O)[C@@]12COC[C@@H]1CN(S(C)(=O)=O)C2` it was “inactive”; in that of `C=CCNC(=O)[C@H]1[C@@H]2C(=O)O[C@@H](c3ccccc3)[C@@H](c3ccccc3)N2[C@@H](c2ccc(O)cc2)[C@]12C(=O)Nc1ccc(C#Cc3ccc(OC)cc3)cc12`, “inactive”; in that of `C[C@@H]1CN([C@H](C)CO)C(=O)c2cc(NC(=O)Nc3ccccc3)ccc2O[C@@H](C)CCCCO[C@@H]1CN(C)Cc1ccc(C(F)(F)F)cc1`, “inactive”.

With `NCC[C@H]1CC[C@@H](NC(=O)C2CC2)[C@@H](CO)O1`, the cytotoxicity call is “inactive”. As to `O=C([O-])C(O)C(O)C(O)C(O)CO.[Na+]` (centres undefined), the cytotoxicity call was “inactive”. In the case of `CC(C)C[C@H](NC(=O)CNC(=O)c1cc(Cl)ccc1Cl)B1OC(=O)C[C@](CC(=O)O)(C(=O)O)O1` it was “active”. For `O=C1O[C@H](c2ccccc2)[C@H](c2ccccc2)N2[C@H]1[C@@H](C(=O)N1CCCCCCC1)[C@]1(C(=O)Nc3ccccc31)[C@H]2c1ccc(O)cc1` the value was “active”; for `CO[C@@H](CN(C)S(=O)(=O)c1cccc(Cl)c1)[C@@H](C)CN([C@@H](C)CO)S(=O)(=O)c1ccc(Cl)cc1`, “inactive”; for `C[C@@H]1CN([C@@H](C)CO)C(=O)c2cc(NS(C)(=O)=O)ccc2O[C@@H]1CN(C)Cc1ccc(C(=O)Nc2ccccc2N)cc1`, “inactive”.

Regarding `O=C1CNC(=O)N1C1CCNCC1`, the cytotoxicity call is “inactive”.

As for `O=C(NOCCO)c1cc(CN2OCCCC2=O)c(F)c(F)c1Nc1ccc(I)cc1F`, the cytotoxicity call was “inactive”. For `Clc1ccc(-c2nnc(Nc3ccccc3)s2)c(Cl)c1` the value was “inactive”; for `COC(=O)C(CCCN1C(=O)c2ccccc2C1=O)(NC(C)=O)c1nn[nH]n1` (centres undefined), “inactive”. For `O=C(C[C@H]1C[C@@H]2c3cc(NC(=O)Nc4ccc(C(F)(F)F)cc4)ccc3O[C@@H]2[C@@H](CO)O1)NCc1cc(F)ccc1F`, the cytotoxicity call is “active”. With `COC(=O)c1c2oc(c1C(=O)OC)C(=O)N[C@@H](Cc1ccccc1)Cn1cc(nn1)[C@@H](Cc1ccccc1)NC(=O)N[C@H](CO)CC2`, the cytotoxicity call is “inactive”. In the case of `CNC[C@H]1OCCCC[C@@H](C)Oc2ccc(NC(=O)c3ccncc3)cc2C(=O)N([C@@H](C)CO)C[C@H]1C` it was “inactive”; in that of `Cc1ccc(S(=O)(=O)N(C)C[C@H]2Oc3ccc(NC(=O)Nc4ccc(C(F)(F)F)cc4)cc3CC(=O)N([C@@H](C)CO)C[C@@H]2C)cc1`, “inactive”; in that of `C[C@@H]1CN([C@@H](C)CO)C(=O)c2cc(NS(=O)(=O)c3ccc(Cl)cc3)ccc2O[C@@H](C)CCCCO[C@H]1CN(C)CC1CCCCC1`, “inactive”. As to `COc1ccccc1CNC(=O)C[C@H]1C[C@@H]2c3cc(NC(=O)NC4CCCC4)ccc3O[C@@H]2[C@@H](CO)O1`, the cytotoxicity call was “inactive”. As for `CCOC(=O)[C@H]1C/C=C/C[C@H](C(=O)OCC)C(=O)O[C@H]2[C@@H](OC)O[C@H](CO)[C@@H](OC(=O)Nc3cccc(F)c3)[C@@H]2OC1=O`, the cytotoxicity call is “active”.

Regarding `COc1ccc(NC(=O)N(C)C[C@@H]2OCCCC[C@H](C)Oc3ccc(NC(=O)Cc4ccccc4)cc3C(=O)N([C@H](C)CO)C[C@@H]2C)cc1`, the cytotoxicity call is “inactive”. In the case of `Cc1cc(N)n(-c2nc(=O)c(C)c(C)[nH]2)n1` it was “inactive”.
